The text below walks through data of the supplement of paper PMC6555819.

The first experiment has as its system RARa:RXR (NR concentration 270 nM, RXRa partner concentration 90 nM). Description: PBM binding z-score (relative to random genomic background probes); higher = stronger binding; sequences stand for … in GC…GCGATTGACAGCGTAGAATGAAGG
Summed up:
(§1)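 Binding z-scores take random background probes as their reference. They come from custom Agilent 4×180K protein-binding microarrays incubated 1 h with ligand-free nuclear receptor dimers, with antibodies against each partner (one per run) detecting binding. Scanned fluorescence was regression-normalized.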
Take CCAGACAGGAGAGAAGGTAACTCAGCCTCGATTA: the PBM binding z-score was -0.197.

On to CGTCAAAGTTCAAGGTAACGTACCAGAAAGCAGC, for which the PBM binding z-score came to 3.57.

TCTAGTTGGTCACGGAAGTCACACACGACGGGTA gave a PBM binding z-score of 1.01.

For the sequence ATATGTAGGTTATCGGTTCATTCAGTTTGCGCAT, the PBM binding z-score worked out at 1.73.

Take CCTAGCAGGCCAATGTGGGTCACTCAAGGCTTGA: the PBM binding z-score came to 1.55.

Regarding TCATATAGGTAATACAGGTGAAAGTTGGCATCTA, the PBM binding z-score is 1.77.

As to GCTAGCATGCCATTTGGGTCACTCAATGACGGGC, the PBM binding z-score came to 0.851.

CGTCAAAGTTCAAGGTAACGTTACAGAAAGCAGC gave a PBM binding z-score of 3.46.

CCTTACGGGTCAAGGTTATAGCACGGGTGGTACG: the PBM binding z-score amounted to 4.01.

CGAACTAGGGCATCCAGGACAGTGAATACATTGA yielded a PBM binding z-score of 0.0025.

The sequence TTATCAAGGTGAAGGTCGTTGATCCCTCTGTAGA returned a PBM binding z-score of 2.18.

The sequence CCAGACAGGTGAAATGTAACTCAGTCTGGTACGC gave a PBM binding z-score of 0.296.

The sequence GATTCAGGGTCAAGGCCAGAGTACGCGTATTGAT returned a PBM binding z-score of 5.58.

In turn, CGTCCAAGGTCAATGCTAGGTAAGTGAAAGCATT returned a PBM binding z-score of 3.5.

As for CTCGAAAGGTCGTGCTCAGGTGACTATACCAAAC, the PBM binding z-score was 4.75.

GCTGCTAGGTCCGGTTGGTCAGCTAACGGGTACG: the PBM binding z-score is -0.552.

Take TTACCAAGGTGAGCTGAGGTCGTTGACCCAACTC: the PBM binding z-score was 2.57.

The sequence TCTATTAGTTGACGGGCAACCGACGAGTCCGTTT gave a PBM binding z-score of 0.201.

TTACCAAGGTGAACGTCGTTGATCCCTCTGTAGA registered a PBM binding z-score of 1.26.

In turn, GCTATTAGTCGAAAGGGCAACCGAATGATTCTCG returned a PBM binding z-score of 0.942.

Consider CCTAGCAGGCTAGGGTCACTCAAGCATTTCGCTT, for which the PBM binding z-score worked out at 4.27.

CGTCCAAGGTCAAAAGTCAGTGAAGAGATGACGG yielded a PBM binding z-score of 4.84.

ATCGAAAGATCGTGAGGTGAGTATACAGAAAGGC: the PBM binding z-score was 0.277.

Regarding CCTCGGAGGACCACAGGAGGTCAGAGCTGCCAGA, the PBM binding z-score is 2.45.

TCGAGTAGGTTACCAATGGGGTATTCAGCTTTCT gave a PBM binding z-score of 0.339.

Sequence AGAACGAGGGCACGCTGAGATGATAGCAGAGTAG showed a PBM binding z-score of 0.762.

As for ATCTCTAAGTAAAGTTCAGTGAAAGATCGATAGA, the PBM binding z-score came to 1.34.

TCTTGTAGATCAAAAGAGGTTAAGAAAGTGCGCT: the PBM binding z-score was found to be 1.79.

In turn, ATATGTAGGTTAAGGGTCATTCAGGTTGGTTCGC displayed a PBM binding z-score of 5.87.

With CGAACTAGGTCACTGACAGGACAGTGAATAGTAA, the PBM binding z-score came to 1.94.

Turning to CCTACTGGGCCATCACGTCATTGATATCAACGTT, the PBM binding z-score turned out to be 0.0611.

The sequence ACCATTAGTTGAGACGAGGGCAACCGATAGGTTG had a PBM binding z-score of 1.48.

For the sequence TCGAGTAGGTTACCAATGGGGCATTCTGCTTTCT, the PBM binding z-score was found to be 0.363.

For CAAACTAGGTCAAGAGGTCAATGTCCGCTTCCCG, the PBM binding z-score came out at 6.79.

The sequence TAGCCTAGGTCATTCATGGGCCAGTATAGAAAGC came in with a PBM binding z-score of 2.61.

Sequence GCTTACGGGTCAAAGGTAATAGCATGAATAGAAT yielded a PBM binding z-score of 6.23.

As to TTACCAAGGTAAAGGTCGTTGATCCCTCTGTAGA, the PBM binding z-score was determined as 2.98.

Take TCTTGTAGATCAACAGGGGGTTAAGAAAGATCGA: the PBM binding z-score was 2.42.

CAAACTAGGTCAAGGCCAAAGTCGGTTTGTGCCA came in with a PBM binding z-score of 2.28.

CCAGACAGTTGAGAAGGTAACTCAGCCTCGATTA registered a PBM binding z-score of 0.392.

The next experiment deals with RARa homodimer (NR concentration 270 nM). The experiment is described as above. A digest of the protocol: as §1
CCAGACAGGAGAGAAGGTAACTCAGCCTCGATTA returned a PBM binding z-score of 0.0212.

In the case of CGTCAAAGTTCAAGGTAACGTACCAGAAAGCAGC, the PBM binding z-score is 2.48.

With TCTAGTTGGTCACGGAAGTCACACACGACGGGTA, the PBM binding z-score was 1.21.

In turn, ATATGTAGGTTATCGGTTCATTCAGTTTGCGCAT displayed a PBM binding z-score of 1.25.

In the case of CCTAGCAGGCCAATGTGGGTCACTCAAGGCTTGA, the PBM binding z-score was -0.725.

TCATATAGGTAATACAGGTGAAAGTTGGCATCTA displayed a PBM binding z-score of 1.84.

With GCTAGCATGCCATTTGGGTCACTCAATGACGGGC, the PBM binding z-score was -0.41.

CGTCAAAGTTCAAGGTAACGTTACAGAAAGCAGC yielded a PBM binding z-score of 2.12.

Take CCTTACGGGTCAAGGTTATAGCACGGGTGGTACG: the PBM binding z-score was 0.705.

Turning to CGAACTAGGGCATCCAGGACAGTGAATACATTGA, the PBM binding z-score was -0.274.

For the sequence TTATCAAGGTGAAGGTCGTTGATCCCTCTGTAGA, the PBM binding z-score was -0.235.

As for CCAGACAGGTGAAATGTAACTCAGTCTGGTACGC, the PBM binding z-score stood at 0.296.

In the case of GATTCAGGGTCAAGGCCAGAGTACGCGTATTGAT, the PBM binding z-score came to 0.724.

With CGTCCAAGGTCAATGCTAGGTAAGTGAAAGCATT, the PBM binding z-score amounted to 0.168.

CTCGAAAGGTCGTGCTCAGGTGACTATACCAAAC: the PBM binding z-score worked out at 0.319.

For the sequence GCTGCTAGGTCCGGTTGGTCAGCTAACGGGTACG, the PBM binding z-score was -1.7.

In the case of TTACCAAGGTGAGCTGAGGTCGTTGACCCAACTC, the PBM binding z-score was -0.539.

TCTATTAGTTGACGGGCAACCGACGAGTCCGTTT showed a PBM binding z-score of 0.109.

For the sequence TTACCAAGGTGAACGTCGTTGATCCCTCTGTAGA, the PBM binding z-score is -0.00319.

Sequence GCTATTAGTCGAAAGGGCAACCGAATGATTCTCG came in with a PBM binding z-score of 0.125.

As to CCTAGCAGGCTAGGGTCACTCAAGCATTTCGCTT, the PBM binding z-score is -0.0687.

The sequence CGTCCAAGGTCAAAAGTCAGTGAAGAGATGACGG registered a PBM binding z-score of 0.448.

On to ATCGAAAGATCGTGAGGTGAGTATACAGAAAGGC, for which the PBM binding z-score was -0.457.

Take CCTCGGAGGACCACAGGAGGTCAGAGCTGCCAGA: the PBM binding z-score was found to be 0.245.

With TCGAGTAGGTTACCAATGGGGTATTCAGCTTTCT, the PBM binding z-score is -0.642.

With AGAACGAGGGCACGCTGAGATGATAGCAGAGTAG, the PBM binding z-score is -0.576.

ATCTCTAAGTAAAGTTCAGTGAAAGATCGATAGA displayed a PBM binding z-score of 1.77.

Turning to TCTTGTAGATCAAAAGAGGTTAAGAAAGTGCGCT, the PBM binding z-score was -0.0887.

For the sequence ATATGTAGGTTAAGGGTCATTCAGGTTGGTTCGC, the PBM binding z-score came to 2.71.

Take CGAACTAGGTCACTGACAGGACAGTGAATAGTAA: the PBM binding z-score was -0.0785.

As to CCTACTGGGCCATCACGTCATTGATATCAACGTT, the PBM binding z-score is -0.31.

Consider ACCATTAGTTGAGACGAGGGCAACCGATAGGTTG, for which the PBM binding z-score is -0.14.

Take TCGAGTAGGTTACCAATGGGGCATTCTGCTTTCT: the PBM binding z-score is -0.932.

CAAACTAGGTCAAGAGGTCAATGTCCGCTTCCCG gave a PBM binding z-score of 2.12.

TAGCCTAGGTCATTCATGGGCCAGTATAGAAAGC: the PBM binding z-score is -0.242.

As for GCTTACGGGTCAAAGGTAATAGCATGAATAGAAT, the PBM binding z-score is 0.248.

Take TTACCAAGGTAAAGGTCGTTGATCCCTCTGTAGA: the PBM binding z-score is -0.24.

In turn, TCTTGTAGATCAACAGGGGGTTAAGAAAGATCGA gave a PBM binding z-score of 0.939.

Take CAAACTAGGTCAAGGCCAAAGTCGGTTTGTGCCA: the PBM binding z-score was -0.0524.

CCAGACAGTTGAGAAGGTAACTCAGCCTCGATTA returned a PBM binding z-score of 1.27.
